From PubChem BioAssay
Rows were chosen to be rich in hits. Some 6% of all compounds tested hit in one or more screens of this group.
D3 antag: blocks the human D3 dopamine receptor; D3R cells, DiscoveRx beta-arrestin luminescence, antagonist mode; hits give low values; P35462; max response, negative = inhibition, %; AID 652054; 2.5% of 360,000 active; in the data active = max response below about -50%; inconclusive = no clear call, values can overlap the other calls
Target sequence (P35462 whole entry, looked up): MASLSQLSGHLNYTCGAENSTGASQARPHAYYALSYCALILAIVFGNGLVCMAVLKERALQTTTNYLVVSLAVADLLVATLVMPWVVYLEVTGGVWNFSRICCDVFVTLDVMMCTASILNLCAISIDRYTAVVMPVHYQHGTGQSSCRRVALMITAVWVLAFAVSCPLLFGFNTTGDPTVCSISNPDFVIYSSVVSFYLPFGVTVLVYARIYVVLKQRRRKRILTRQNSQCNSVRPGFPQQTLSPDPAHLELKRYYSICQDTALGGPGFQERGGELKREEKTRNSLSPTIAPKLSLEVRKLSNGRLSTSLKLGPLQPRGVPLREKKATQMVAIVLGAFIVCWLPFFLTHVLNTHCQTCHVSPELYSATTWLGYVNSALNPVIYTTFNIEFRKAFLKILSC
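Cells plated overnight at 1500 cells/well, then exposed to library compounds with dopamine controls for 90 minutes at 37 degrees C. DiscoveRx reagent added for 30–60 minutes at room temperature; luminescence read, quantitative HTS format.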
D1 PAM: potentiators of human D1 dopamine receptor; 0.036% of 360,000 active; potentiation, % at 10 µM; P21728; AID 504651; HEK293 TREx D1 cells, calcium flux, dopamine EC20 potentiation; in the data active = potentiation above about 30%
D1 antagonist: blocks dopamine activation of the human D1 receptor; activity change, negative = inhibition, % at 10 µM; HEK293 TREx D1 cells, calcium flux, dopamine EC80; hits give low values; 3.2% of 360,000 active; P21728; in the data active = activity change below about -30%
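HEK293 T-REx cells expressing inducible, force-coupled D1 receptor; no-wash Ca dye, 30–90 min RT. Cmpd → 180 s read at 1 Hz → EC80 DA → 180 s read.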
DRD3 agonist: D3 dopamine receptor (human) agonism; P35462; D3R DiscoveRx beta-arrestin cells, luminescence, 90 min; max activation, %; 0.58% of 410,000 active; AID 652048; in the data active = max activation above about 30%
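Cells at 1500/well, incubated overnight, then treated with pinned compounds (dopamine as control) for 90 min at 37 degrees C. DiscoveRx reagent added for 30 - 60 minutes at room temperature; luminescence read.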
D1 ag: human D1 receptor agonism; P21728; HEK293 T-REx D1 cells, calcium flux, agonist mode; activation, % at 2 µM; 1% of 360,000 active; in the data active = activation above about 30%
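Agonism was scored from calcium flux recorded over 180 s (1 read/s) after pintool compound addition, following a 10-cycle baseline. Cells were inducible force-coupled HEK293 TREx D1, plated overnight at 30 C and loaded with no-wash calcium dye.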
Of the large screens only hits and unclear results are named; the others gave an inactive call; ! = not confirmed by another sample.

COc1cc(OC)cc(C(=O)NCC(=O)Nc2ccc(-c3ccccc3)cc2)c1	D3 antag -59
Cc1cccc([S+](=O)([O-])NC2CCN(C#N)CC2)c1	D1 antagonist -81.0 (no result: D3 antag, DRD3 agonist)
Cc1sc(-n2cccc2)c(C(C)NC(=O)Nc2ccccc2Cl)c1C (centres undefined)	none (no result: D3 antag)
O=C(Cn1sc2ccccc2c1=O)Nc1ccc(F)cc1	D3 antag -78 (no result: D1 PAM, D1 antagonist, D1 ag)
COc1ccccc1CNC(=O)C1CCCN(c2nnc(-n3c(C)ccc3C)s2)C1 (centres undefined)	none (no result: D3 antag)
O=C(NC(=S)Nc1ccccc1N1CCCC1)c1ccccc1[N+](=O)[O-]	none
CCn1c(=O)cc(SCC(=O)NCCCN2CCN(c3ccc(F)cc3)CC2)c2ccccc21	D3 antag -68
Cc1ccc(NC(=O)c2sc3nc[nH]c(=O)c3c2C)cc1Cl	none (no result: D3 antag)
CCCCc1cn([C@@H](CCCCNC(=O)OC(C)(C)C)C(=O)N2CCN(C(=O)OC(C)(C)C)CC2)nn1	none
O=C(NCc1cccc(C(F)(F)F)c1)c1[nH]c(C(F)(F)F)nc1-c1ccccc1	D3 antag -63.0 (no result: D1 PAM, D1 antagonist, D1 ag)
CCOc1ccc(Nc2nc3c(S(=O)(=O)c4ccc(CC)cc4)nnn3c3ccc(Cl)cc23)cc1	none (no result: D3 antag)
Cc1ccc2c(c1)N(C(=O)CCC(=O)NCc1cccc(F)c1)CC(C)O2 (centres undefined)	none (no result: D3 antag)
COc1ccc(-c2nc3cc(C(C)C)ccc3o2)cc1NC(=O)c1ccc(C)c(Cl)c1	none (no result: D3 antag)
Cc1ccc(-c2onc(C)c2C)cc1S(=O)(=O)NCc1ccc(N(C)C)cc1	D1 antagonist -32 (no result: D3 antag)
Cc1cccc(NC(=O)Cn2c(=O)nc(-c3ccccc3)c3ccccc32)c1C	none (no result: D3 antag)
CC(C)(C)OC(=O)NC1CC2CCCC(C1)N2Cc1ccccc1 (centres undefined)	D3 antag -85
O=C(O)CCC(=O)N1CCN(c2nc3ccccc3s2)CC1	D1 antagonist -69
CCC(=O)N1CCc2cc(Br)cc(S(=O)(=O)N3CCN(c4ccccc4OC)CC3)c21	none (no result: D3 antag)
Cc1ccc(-c2noc(CCC(=O)NCCCN3CCN(c4cccc(Cl)c4)CC3)n2)cc1	D3 antag inconclusive, D1 antagonist -73, D1 ag 82
COc1ccc(CCC(=O)NNC(=S)NCc2ccc(F)cc2)cc1	none
COc1ccccc1Cc1c(-c2cccc(Br)c2)nc2ccc(Cl)cn12	D3 antag -50.1 (no result: D1 PAM, D1 antagonist, D1 ag)
CCOC(=O)c1[nH]c(Cc2[nH]c(C(=O)OCC)c(C)c2CCC(=O)OC)c(CCC(=O)OC)c1C	D1 antagonist -55
CCc1nc2c(OCCC3CCCCC3)cccn2c1N(C)C(=O)C1CC1	D3 antag -66.0 (no result: D1 PAM, D1 antagonist, D1 ag)
Cc1ccc(NC(=S)NC2CCN(Cc3ccccc3)CC2)cc1	D3 antag -61, D1 antagonist -64
COc1cc(CN2CCN(c3ccccc3F)CC2)cc(OC)c1O	D3 antag inconclusive, DRD3 agonist 43
COc1ccc(Cl)cc1C(=O)Nc1ccc2oc(-c3ccc(C(C)(C)C)cc3)nc2c1	none (no result: D3 antag)
Cc1ccc(C)c(Cn2c(-c3cccs3)nc3ccccc32)c1	none (no result: D3 antag)
CC1CCc2noc(NC(=O)c3ccccc3[N+](=O)[O-])c2C1 (centres undefined)	none (no result: D3 antag)
O=S(=O)(Nc1ccc2c(c1)nc1n2CCN(Cc2ccccc2)C1)c1ccc(Cl)cc1	D3 antag -58.2
CCOc1ccc(C2c3[nH]c4ccccc4c3CCN2C(=O)CSc2ccccc2)cc1 (centres undefined)	none (no result: D3 antag)
C[C@@]12CCC[C@H]1[C@@H]1CC[C@H]3C[C@@H](O)CC[C@]3(C)[C@H]1CC2	none (no result: D3 antag, D1 PAM, D1 antagonist, D1 ag)
COc1ccccc1CNc1ncnc2c1c(-c1ccccc1)cn2-c1cccc(C)c1	none (no result: D3 antag)
c1ccc(C2=NNC(c3ccco3)=Nc3ccccc32)cc1	D1 antagonist -32
Cc1ccc(NC(=O)CC2=NC(=O)C(CC(=O)Nc3ccccc3F)S2)cc1 (centres undefined)	D1 antagonist -49.8
O=C1CC(=C2c3ccccc3-c3ccccc32)C(=O)N1CCCCN1CCN(c2ccccc2)CC1	D3 antag -55
COC(=O)c1cccc(CN2C(=O)SC(Nc3ccc(Cl)cc3)C2=O)c1 (centres undefined)	D1 antagonist -32 (no result: D3 antag)
COc1ccccc1/C=C/c1ccc2cccc(O)c2n1	none
O=C(Nc1ccn(CCCNCCN2CCOCC2)c(=O)n1)OCc1ccccc1	none (no result: D1 PAM, D1 antagonist, D1 ag)
O=C(CCC(=O)Nc1ccc(Br)cc1)N/N=C/c1cc([N+](=O)[O-])ccc1O	D3 antag -59
Cc1cc2c3ccccc3ncn2n1	D1 antagonist -38.7
Cc1ccc(C)c(N2CCN(C(=O)Cn3nc(Cc4cccnc4)c4ccccc4c3=O)CC2)c1	none (no result: D3 antag)
CNC(=O)N(O)C1N(/N=C/c2ccc(SC)cc2)C(=S)SC1(C)C (centres undefined)	none
CC(C)N(C(=O)Cn1cc(S(=O)(=O)Cc2ccc(C(F)(F)F)cc2)c2ccccc21)C(C)C	none (no result: D3 antag)
